Hits are enriched below; roughly 7.5% of the tested compounds scored in any of these assays.
ELG1 repair inh = ELG1-dependent DNA repair inhibition; HEK293T ELG1-luciferase reporter, luminescence, 16 h; DNA damage induced by 5-fluorouridine; Potency, µM (top dose mostly 46.1 µM), for the others: at the highest dose activity change, negative = inhibition, most hits filed as inhibitors; 330,000 compounds, 2.3% hits; AID 504467; further: potency means the concentration at half of the fitted maximal effect; nearly all actives have a fitted effect of over 55% in size
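Reporter activity after DNA damage by 5-fluorouridine is monitored. Compound-treated cells incubate 16 hr at 37 °C, then ONE-Glo is added for 30 min before luminescence reading.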
TSHR antagonist = antagonists of human thyroid stimulating hormone receptor. P16473. TSHR-expressing cells, TSH-stimulated cAMP HTRF, 2 h; stronger effect = lower value. activity change, negative = inhibition, % at 11.5 µM. 330,000 compounds, 0.2% hits;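 active means activity change below a set negative limit, meaning inhibition stronger than a set level, cut at about -70% in these data; inconclusive means activity change between two set negative limits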
Target sequence (P16473 whole entry, looked up): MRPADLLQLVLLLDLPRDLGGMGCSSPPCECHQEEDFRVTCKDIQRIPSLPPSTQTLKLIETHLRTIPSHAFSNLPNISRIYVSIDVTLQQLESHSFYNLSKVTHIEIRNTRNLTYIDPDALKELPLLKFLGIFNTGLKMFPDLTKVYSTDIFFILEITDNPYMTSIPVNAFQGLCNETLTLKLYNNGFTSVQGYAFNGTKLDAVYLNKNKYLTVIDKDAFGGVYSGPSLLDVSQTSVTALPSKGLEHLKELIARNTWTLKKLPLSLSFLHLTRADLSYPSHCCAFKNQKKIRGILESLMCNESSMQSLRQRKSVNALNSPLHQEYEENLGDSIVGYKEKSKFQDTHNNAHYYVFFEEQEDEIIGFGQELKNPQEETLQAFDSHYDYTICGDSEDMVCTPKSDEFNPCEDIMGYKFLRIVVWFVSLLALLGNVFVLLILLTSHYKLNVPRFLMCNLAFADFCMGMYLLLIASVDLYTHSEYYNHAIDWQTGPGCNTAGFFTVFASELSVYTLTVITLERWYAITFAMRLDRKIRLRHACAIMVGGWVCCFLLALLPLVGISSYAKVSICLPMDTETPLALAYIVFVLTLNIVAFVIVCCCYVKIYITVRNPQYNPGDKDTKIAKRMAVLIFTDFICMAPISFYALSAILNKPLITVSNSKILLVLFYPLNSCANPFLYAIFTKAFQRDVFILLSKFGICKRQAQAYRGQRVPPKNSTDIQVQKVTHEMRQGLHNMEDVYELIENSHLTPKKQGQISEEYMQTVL
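TSHR-expressing cells, 200/well, pre-treated with compound, then stimulated with EC80 TSH (4nM final) for 2 hours at 37 deg C. cAMP measured by competitive HTRF: anti-cAMP cryptate antibody in lysis buffer plus cAMP-d2, read after 30 minutes at room temperature.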
VP16 counter = inhibits Gal4-VP16 luciferase reporter, ROR gamma counter-screen. Drosophila S2 Gal4-VP16 UAS-luciferase, luminescence, 20 h. Potency, µM (series often up to 53.6 µM), without a hit: at the top dose activity, negative = inhibition, hits mostly inhibitors. 310,000 compounds, 3.5% hits;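 further: Gal4-VP16 expression switched on by copper sulfate through the metallothionein promoter; potency means the concentration at half of the fitted maximal effect; nearly all actives have a fitted effect of over 50% in size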
RORgamma inh = ROR gamma (mouse) transcription inhibition. Drosophila S2 Gal4-RORgamma UAS-luciferase reporter, 20 h. P51450. Potency, µM (titrated, usually from 53.6 µM), inactives show top-dose activity change, negative = inhibition, most hits filed as inhibitors. 310,000 compounds, 5.4% hits; further: potency means the concentration at half of the fitted maximal effect; nearly all actives have a fitted effect of over 60% in size
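Using a luciferase readout, inhibitors were identified by reduced reporter activity in Drosophila cells coexpressing a copper-inducible Gal4–ROR gamma fusion and UAS-driven Photinus luciferase, incubated 20 hr after 700 uM copper sulfate.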
B2AR arrestin = agonists driving beta-arrestin recruitment to human beta2-adrenergic receptor; P07550; Potency, µM (top dose mostly 46.1 µM), for the others: top-dose activation, hits mostly activators; AID 492947; beta-arrestin recruitment to beta2AR, cell-based reporter; 330,000 compounds, 0.02% hits;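 further: potency means the concentration at half of the fitted maximal effect; 0% = DMSO controls and full agonism = EC100 isoproterenol or metaproterenol; nearly all actives have a fitted effect of over 65% in size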
* = called active by the depositor; ? = inconclusive; . = no result shown; [ ] = dose if it differs, or a comment. Unless noted, the call rests on the fitted dose curve; in most records, active means well fitted curve in the direction sought with a large enough effect; inconclusive means small, poorly fitted or top-dose-only effect, or another doubt; inactive means no such curve, though single readings can be large; an effect the other way counts as inactive or inconclusive. Unless noted, on the % scale 0 is the no-effect control and ±100 the full control effect.

SMILES	ELG1 repair inh	TSHR antagonist	VP16 counter	RORgamma inh	B2AR arrestin
O=C(c1ccncc1)N1CCC2(CC1)CN(c1ccccn1)C2	.	.	7%	-2%	.
COc1cc(OC)c(-c2sc(Nc3ccccc3)n[n+]2-c2ccc(F)cc2)cc1OC	?	2	-2%	-3%	-1%
COC(=O)c1sc(NC(=O)COc2cccnc2[N+](=O)[O-])c(C(=O)OC)c1C	-20%	-9	.	.	0%
CCCCC/C=C\C/C=C\C[C@H](O)/C=C/C=C\CCCC(=O)O	.	.	-5%	3%	.
CC1=C(C(=O)OCc2ccc3c(c2)OCO3)C(c2ccccc2)NC(=O)N1 (centres undefined)	2.1µM*	-1	1%	-1%	-1%
COc1cc(-c2nnc(NC(=O)CCS(=O)(=O)c3ccccc3)o2)cc(OC)c1OC	?	9	.	.	-1%
CC(C)[C@@H](OCc1ccccc1)[C@H](C)CO/N=C1/[C@H]2OC2[C@@H](O)[C@H]2[C@H]1CCn1c(=O)n(-c3ccccc3)c(=O)n12 (some centres undefined)	.	.	-17%[10 µM]	9%[10 µM]	.
CC(C)(C)C(=O)NCC12C=CC(O1)C1C(=O)N(c3ccccc3)C(=O)C12 (centres undefined)	9%	2	?	?	0%
Cc1cc(NC(=O)c2ccc(S(=O)(=O)N3CCc4ccccc43)cc2)no1	?	-7	?	11µM*	0%
O=C(N/N=C/c1cc(Cl)cc([N+](=O)[O-])c1O)c1cc(-c2ccccn2)nc2ccccc12	?	-17	10µM*	5.6µM*	0%
O=C(c1csnn1)N1CCC[C@@]2(CCN(c3ccncc3)C2)C1	.	.	-7%	-14%	.
Cc1cc(C)nc(N2CCCC(C(=O)NCC(c3ccccc3)c3ccccc3)C2)n1 (centres undefined)	23µM*	1	-16%	15%	0%
C=CCNc1nc(Nc2ccc([N+](=O)[O-])cc2)nc(N2CCCC2)n1	?	-2	-4%	0.89µM*	0%
COc1ccccc1NC(=O)NCCc1c[nH]c2ccccc12	1%	0	0%	21%	-1%
O=C(c1cccc(Cl)c1)N1CCCc2ccccc21	-19%	-3	0%	1%[1.91 µM]	0%
COCC(C)N=C1NN=C(c2cccs2)C(CC(=O)O)S1 (centres undefined)	4%	-4	11µM*	2µM*	0%
Cc1ccc(OCc2cc(C(=O)N3CCCCCCC3)no2)cc1C	?	-4	?	?	-1%
COc1ccc(/C=C/C(=O)NC(=S)N2CCN(c3ccccn3)CC2)cc1OC	-29%	21	11µM*	3.2µM*	0%
COC(=O)NC(c1ccc2c(c1)OCO2)C(C(=O)OC)C(=O)OC (centres undefined)	.	.	4%	28%	.
O=C(Cn1nc(C(F)F)cc1C(F)F)NNC(=S)Nc1ccc([N+](=O)[O-])cc1	9%	-13	?	10µM*	-1%
S=C(NCCc1ccncc1)Nc1cccc2ccccc12	-8%	-4	?	10µM*	0%
S=C(NCc1ccccc1)NC1CCCCC1	-6%	-8	18µM*	4µM*	0%
Cc1cc(S(=O)(=O)N2CCCC2)ccc1OCC(=O)NC1CCCC1	5%	-9	1%	38%	-1%
COc1ccc(NC(=O)Nc2cccc3ccccc23)cc1OC	2%	2	5%	5%	-1%
O=C1NC(=O)C2(CCCc3ccccc32)N1 (centres undefined)	-3%	-5	-5%	-16%	-1%
SMILES	ELG1 repair inh	TSHR antagonist	VP16 counter	RORgamma inh	B2AR arrestin
COCCC(=O)Nc1ccc2c(c1)CN(C(=O)CSC)CC2	?	10	0%	-33%	0%
O=C1NC[C@H](c2ccccc2)N1	.	.	-3%	-8%	.
Cc1[nH]c2ccccc2c1C(=O)CSc1ccccc1	?	-7	-4%	8%	-1%
COc1ccc(Cn2ccnc2SCC(=O)NC2CCCC2)cc1	-6%	9	8%	-19%	0%
COc1ccc(C(=O)[C@]2(C)C=C(c3ccc(OC)cc3)[C@H](C)C2)cc1	.	.	8%	0%	.
O=C(c1ccncc1)N1CCN(S(=O)(=O)c2cccc(Cl)c2)CC1	11%	-4	.	.	0%
C/C(=N/NC(=S)Nc1cccc(C)c1)c1cccc([N+](=O)[O-])c1	0%	2	10µM*	2.8µM*	?

From PubChem
